Consider 42 molecules from paper PMC12670160, “A drug-repurposing screen of FDA- and EMA-approved drugs identifies two NF-κB inhibitors active against eumycetoma” (Journal of Antimicrobial Chemotherapy, 2025).

Structures can show the parent of a compound that is named as a salt. Where two headings read alike, the source gives them in different places. The whole screen tested about 5,300 compounds, of which about 130 (2.5%) showed an effect of 50% or more. The sample as a whole holds a higher share of strong results than the screen did.

The test relates to M. mycetomatis strain mm55. As to conditions: primary screen, metabolic activity vs growth control, 96 h, 2 µM, inhibitor.

Turning to `C1=C/COCc2cc(ccc2OCCN2CCCC2)Nc2nccc(n2)-c2cccc(c2)COC/1` [ONC0004380, pacritinib sb1518], the “% viability” value was 107.6%.

Take `c1cc(OCCN2CCCCC2)cc(-c2n[nH]c3ccc(-c4nc[nH]n4)cc23)c1` [ONC0000900, cc401 hydrochloride]: the “% viability” value is on record as 73.26%.

Turning to `C[C@H](O[C@H]1OCCN(Cc2n[nH]c(=O)[nH]2)[C@H]1c1ccc(F)cc1)c1cc(C(F)(F)F)cc(C(F)(F)F)c1` [ONC0004612, aprepitant mk0869], the “% viability” value is recorded as 34.22%.

Consider `C/C(=N\NC(=N)N)c1cc(NC(=O)CCCCCCCCC(=O)Nc2cc(/C(C)=N/NC(=N)N)cc(/C(C)=N/NC(=N)N)c2)cc(/C(C)=N/NC(=N)N)c1` [ONC0003851, semapimod], for which the “% viability” value came out at 78.92%.

Consider `CN1C(=O)N[C@H](Cc2c[nH]c3c(Cl)cccc23)C1=O` [ONC0000938, necrostatin 2], for which the “% viability” value turned out to be 58.02%.

As to `[H]/N=C(/N)c1ccc(NCc2nc3cc(C(=O)N(CCC(=O)O)c4ccccn4)ccc3n2C)cc1` [ONC0004940, bibr 953 dabigatran etexilate pradaxa], the “% viability” value worked out at 81.22%.

With `CC(=O)O[C@]1(C(C)=O)CCC2C3C[C@H](C)C4=CC(=O)CC[C@]4(C)C3CC[C@@]21C` (stereo partly drawn) [ONC0000456, medroxyprogesterone acetate], the “% viability” value was 83.76%.

Take `Cc1oc(=O)oc1COC(=O)C1=C([C@H]2CCCO2)S[C@@H]2[C@@H]([C@@H](C)O)C(=O)N12` [ONC0001072, faropenem daloxate]: the “% viability” value was determined as 41.67%.

For the molecule `CCC(=O)OCC(=O)C1(OC(=O)CC)[C@H](C)C[C@H]2C3[C@H](Cl)CC4=CC(=O)C=C[C@]4(C)[C@H]3[C@@H](O)C[C@@]21C` (stereo partly drawn) [ONC0002939, alclometasonedipropionate], the “% viability” value is on record as 82.49%.

`CC(C)(C)c1cc(/C=C(\C#N)C(N)=S)cc(C(C)(C)C)c1O` [ONC0005258, tyrphostin ag 879 ag 879]: the “% viability” value stood at 127.6%.

As for `O=C(Nc1c[nH]nc1-c1nc2cc(CN3CCOCC3)ccc2[nH]1)NC1CC1` [ONC0004692, at9283], the “% viability” value came to 87.23%.

Take `CN(C)c1ccc2c(c1)Sc1cc(N(C)C)ccc1N2.CS(=O)(=O)O` [ONC0001830, leucomethylene blue mesylate]: the “% viability” value was determined as 74.38%.

Take `CCCCCCCCCCCCOCCOCCOCCOCCOCCOCCOCCOCCOCCO` [ONC0002139, polidocanol]: the “% viability” value came out at 78.72%.

Take `O=C(O)c1ccc[n+]([O-])c1` [ONC0005291, oxiniacic acid]: the “% viability” value was determined as 104%.

Take `C/C=C1\NC(=O)[C@H]2CSSCC/C=C/[C@H](CC(=O)N[C@H](C(C)C)C(=O)N2)OC(=O)[C@H](C(C)C)NC1=O` [ONC0000722, romidepsin]: the “% viability” value worked out at 49.6%.

On to `Cc1ncc(C[n+]2csc(CCO[P@](=O)(O)OP(=O)(O)O)c2C)c(N)n1` [ONC0002796, thiamine pyrophosphate chloride], for which the “% viability” value amounted to 94.34%.

Consider `CC1(C)S[C@@H]2C(N3C(=O)[C@@H](c4ccccc4)NC3(C)C)C(=O)N2[C@H]1C(=O)O` (stereo partly drawn) [ONC0000520, hetacillin potassium], for which the “% viability” value was determined as 62.89%.

Take `C=CCOC(Cn1ccnc1)c1ccc(Cl)cc1Cl` (stereo not drawn) [ONC0005416, enilconazole sulfate]: the “% viability” value came to 2.508%.

In the case of `CO[C@H]1/C=C/O[C@@]2(C)Oc3c(C)c(O)c4c(O)c(c(/C=N/N5CCN(C)CC5)c(O)c4c3C2=O)NC(=O)/C(C)=C\C=C\[C@H](C)[C@H](O)[C@@H](C)[C@@H](O)[C@@H](C)[C@H](OC(C)=O)[C@@H]1C` [ONC0003357, rifampin], the “% viability” value is reported as 107.5%.

As for `CN(C)CC/C=C1/c2ccccc2COc2ccc(CC(=O)O)cc21` [ONC0004990, olopatadine hydrochloride opatanol], the “% viability” value was determined as 101%.

In the case of `[N-]=[N+]=N[C@]1(CO)O[C@@H](n2ccc(N)nc2=O)[C@H](O)[C@@H]1O` [ONC0001768, r1479], the “% viability” value was 81.29%.

For `N=C(N)c1ccc(/C=C/c2ccc(C(=N)N)cc2O)cc1` [ONC0003463, hydroxystilbamidine], the “% viability” value was found to be 43.6%.

For `N#CC(c1ccccc1)(c1ccccc1)c1ccccc1Cl` [ONC0000177, tram39], the “% viability” value came to 89.73%.

For `CNCC(O)c1ccc(O)cc1` (stereo not drawn) [ONC0005413, oxedrine], the “% viability” value came out at 69.09%.

With `CC(O)c1cc(C(=O)N[C@@H](C)Cn2ccc(-c3ccc(C#N)c(Cl)c3)n2)[nH]n1` (stereo partly drawn) [ONC0005059, odm201], the “% viability” value is 86.36%.

With `C1CCC(/N=C(\NC23CC4CC(CC(C4)C2)C3)N2CCOCC2)CC1` [ONC0002564, pnu37883], the “% viability” value worked out at 92.95%.

With `CCOc1cc(C(C)(C)C)ccc1C1=NC(C)(c2ccc(Cl)cc2)C(C)(c2ccc(Cl)cc2)N1C(=O)N1CCN(CCCS(C)(=O)=O)CC1` (stereo not drawn) [ONC0004446, rg7112 ro5045337], the “% viability” value stood at 112.9%.

As to `N=C(N)c1ccc(-c2ccc(-c3ccc(C(=N)N)cc3)o2)cc1` [ONC0003070, furamidine], the “% viability” value is 108.4%.

As for `O=C(O)CN(CCN(CC(=O)O)CC(=O)O)CCN(CC(=O)O)CC(=O)O` [ONC0005602, pentetic acid], the “% viability” value (Madurella mycetomatis metabolic activity at 2µM (%)) amounted to 107.7%.

For `NCCCCCCCCCCNS(=O)(=O)c1cccc2c(Cl)cccc12` [ONC0002708, a7], the “% viability” value is listed as 47.48%.

Take `Cl.O=C(c1ccc(-c2ccc(Cl)cc2)o1)N(Cc1ccccn1)c1ccc(N2CCNCC2)cc1` [ONC0002178, mk2in1 hydrochloride]: the “% viability” value is on record as 65.24%.

Take `CC(C)NCC(O)c1ccc([N+](=O)[O-])cc1` (stereo not drawn) [ONC0002319, nifenalol]: the “% viability” value was 49.56%.

`FC(F)(F)c1ccccc1-n1ccnc1` [ONC0000025, trim]: the “% viability” value was 101%.

Consider `O=C1NC(=O)/C(=C\c2cccc(C(F)(F)F)c2)S1` [ONC0004444, smi4a], for which the “% viability” value is 130.7%.

As for `C=C1C(=O)O[C@@H]2[C@H]3O[C@]3(C)CC/C=C(\C)CC[C@@H]12` [ONC0002950, parthenolidealternatestereo], the “% viability” value was found to be 150.2%.

`CCCCCCCCCCCCCCOC(=O)c1cccnc1` [ONC0003671, tetradecyl nicotinate]: the “% viability” value is 79.3%.

In the case of `CNC(=O)c1ccc2cc([C@]3(O)CCn4cncc43)ccc2c1` [ONC0004670, tak700 orteronel], the “% viability” value worked out at 115.9%.

With `C/C(=C\c1csc(C)n1)[C@H]1C[C@@H]2O[C@]2(C)CCC[C@H](C)[C@H](O)[C@@H](C)C(=O)C(C)(C)[C@H](O)CC(=O)O1` [ONC0004615, patupilone epo906 epothilone b], the “% viability” value came out at 75.3%.

Consider `CNC[C@H](O)c1cccc(O)c1` [ONC0000459, lphenylephrine hydrochloride], for which the “% viability” value came out at 72.58%.

As for `N#Cc1cn([C@@H]2O[C@H](CO)[C@@H](O)[C@H]2O)c2ncnc(N)c12` [ONC0003230, toyocamycin], the “% viability” value is reported as 99.22%.

Consider `Cc1cc(C)c(NC(=O)N(Cc2ccc3c(c2)Cc2ccccc2-3)C2CCCCCC2)c(C)c1` [ONC0000194, ym750], for which the “% viability” value was determined as 45.17%.

As for `C[C@H](N)[C@H](O)c1cccc(O)c1` [ONC0003110, metaraminol bitartrate], the “% viability” value was found to be 76.38%.
